Test results: PubChem BioAssay (NCATS)
A number with no mark means an inactive call. Active and inactive are the calls of the source. No rule for the calls is given here.
Potency is read from the fitted curve at half-maximal effect.

The compounds below were run on HIV-1 nucleocapsid protein NCp7 (binding to TG oligonucleotide) (assay: HIV Nucleocapsid (AID 346;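 also: potency is for inhibitors that block NC binding and lower polarization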)). Details: HIV-1 NC / fluorescein-TGTGTGTG probe, fluorescence polarization.
Summary of the method: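 Fluorescence polarization readout: labelled TG4xF oligo (10 nM) with 100 nM nucleocapsid protein, high-salt (250mM NaCl) Hepes pH 7.5 buffer containing zinc and fresh reducing agents. Compounds added by pin tool; incubation 1 hr, room temperature.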
`COc1cccc(Nc2ncc3nc(CCc4ccccc4)c(=O)n(C)c3n2)c1` showed a Potency of over 4 µM. For `COc1cccc(Cn2c(=O)cnc3cnc(Nc4ccccc4)nc32)c1`, the Potency was 4.95 µM (active). For `COc1ccc(Oc2ncc3nc(-c4ccccc4)c(=O)n(Cc4cccs4)c3n2)cc1`, the Potency was over 20 µM. `CN1CCN(c2nc(-c3ccc4c(c3)OCO4)nc3ccccc23)CC1` showed a Potency of over 20 µM. Compound `N#CCCn1c(=O)c(CCc2ccccc2)nc2cnc(N3CCOCC3)nc21` has a Potency of over 20 µM. Work on `COc1ccc(-c2nc3cnc(Nc4cccc(OC)c4)nc3n(C3CC3)c2=O)cc1` yielded a Potency of 15.7 µM. `COc1ccc(-n2c(=O)c(-c3cc(F)cc(F)c3)nc3cncnc32)cc1` gave a Potency of over 20 µM. Compound `CCNc1ncc2nc(-c3cccc(C#N)c3)c(=O)n(Cc3cccc(OC)c3)c2n1` has a Potency of 17.7 µM. Work on `O=C(c1cccc(F)c1)N1CCC2(CCN(Cc3ccncc3)CC2)CC1` yielded a Potency of over 20 µM. In the case of `CS(=O)(=O)N1CCC2(CC1)CN(C(=O)Nc1cccc(C#N)c1)C2`, the Potency is reported as over 20 µM. Work on `COc1ccc(-n2c(=O)c(-c3cccs3)nc3cnc(N(C)C)nc32)cc1` yielded a Potency of over 4 µM. In the case of `COCCn1c(=O)cnc2cnc(N(C)C)nc21`, the Potency is reported as over 20 µM. Compound `Cc1nc2cnc(N(C)C)nc2n(Cc2ccc(F)cc2)c1=O` has a Potency of over 20 µM. `COc1ccc(-n2c(=O)c(-c3cccs3)nc3cnc(Nc4cccc(OC)c4)nc32)cc1` showed a Potency of over 20 µM. `COc1ccc(-c2nc3cnc(N4CCNCC4)nc3n(CCc3ccccc3)c2=O)cc1` gave a Potency of over 20 µM. For `O=C(Nc1ccccc1)N1CCC2(CC1)CCN(S(=O)(=O)c1ccccc1)CC2`, the Potency was over 20 µM. `CN1CCN(c2ncnc3ccc(-c4ccccc4C(F)(F)F)cc23)CC1` showed a Potency of over 20 µM. `CN(C)c1ncnc2ccc(-c3ccccc3C#N)cc12` was tested, and the Potency was over 20 µM. `Cn1c(=O)c(CCc2ccccc2)nc2cnc(OCc3ccccc3)nc21` gave a Potency of over 20 µM. `O=C(c1cc(C(F)(F)F)cc(C(F)(F)F)c1)N1CCC2(CC1)CN(c1ccccc1)C2` gave a Potency of over 20 µM. Compound `Clc1ccccc1-c1cc(NCc2ccccc2)ncn1` has a Potency of over 20 µM. `O=c1c(-c2cc(F)cc(F)c2)nc2cnc(N3CCNCC3)nc2n1Cc1ccc(F)cc1` was tested, and the Potency was over 20 µM. `COc1ccccc1CNc1ccnc(-c2ccccc2CN(C)C)n1` gave a Potency of over 20 µM. `COc1ccccc1-c1nc(NCc2cccnc2)c2ccccc2n1` was tested, and the Potency was over 20 µM. `c1csc(CNc2ncncc2-c2ccc3c(c2)OCO3)c1` gave a Potency of over 20 µM. `COc1cccc(-c2nccc(NCc3cnc(C)cn3)n2)c1` gave a Potency of over 20 µM. Compound `CN(C)c1ccc(-c2nc(-n3ccnc3)c3ccccc3n2)cc1` has a Potency of over 20 µM. `CS(=O)(=O)Nc1cccc(-c2nc(NCCN3CCOCC3)c3ccccc3n2)c1` showed a Potency of over 20 µM. In the case of `COc1ccc(CNc2nc(-c3ccc(C(=O)N(C)C)cc3)nc3ccccc23)c(OC)c1`, the Potency is reported as over 20 µM. `COc1ccccc1-c1ccc2ncnc(NCc3cccnc3)c2c1` was tested, and the Potency was over 20 µM. With `O=C(c1cccc(F)c1)N1CCC2(CCCN(Cc3nccs3)C2)CC1` the Potency was over 20 µM. `N#CCCn1c(=O)c(-c2cc(F)cc(F)c2)nc2cnc(Oc3ccccc3)nc21` was tested, and the Potency was over 20 µM. For `COc1ccc(C(=O)N2CCC3(CC2)CCN(c2ncccn2)CC3)cc1`, the Potency was over 20 µM. Work on `CNc1cc(-c2ccccc2C(F)(F)F)ncn1` yielded a Potency of over 20 µM. For `COc1ccccc1-c1cncnc1NCCNC(C)=O`, the Potency was over 20 µM. `Cc1cccc(CNc2ncnc3ccc(-c4c(C)noc4C)cc23)c1` was tested, and the Potency was over 20 µM. `O=c1c(-c2ccccc2)nc2cncnc2n1Cc1ccccc1` was tested, and the Potency was over 20 µM. With `O=c1c(-c2cc(F)cc(F)c2)nc2cnc(N3CCOCC3)nc2n1-c1ccccc1` the Potency was over 4 µM. `Cc1nc2cncnc2n(-c2ccccc2)c1=O` was tested, and the Potency was over 20 µM. For `COc1ccc(C(=O)N2CCC3(CC2)CCN(c2cccc(-c4ccccc4)c2)CC3)cc1`, the Potency was over 20 µM.
